The supplement of paper PMC6555819

Legend:
Experiment in all cases: PBM binding z-score (relative to random genomic background probes); higher = stronger binding; sequences stand for … in GC…GCGATTGACAGCGTAGAATGAAGG
[1] = test system: PPARg:RXRa DBDmut IVT, anti-RXR (DBD mutation: RXRa K156A/R161A, NR concentration 270 nM, RXRa partner concentration 90 nM)
Procedure, shortened: (§1)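 Binding buffer was PBS pH 7.4 with 2% milk, 0.02% Triton X-100, 1 mM DTT, 0.2 mg/mL BSA and 0.4 mg/ml salmon testes DNA. In it, ligand-free nuclear receptor dimers were incubated 1 h on custom Agilent 4×180K protein-binding microarrays carrying double-stranded probes. Antibodies against each partner (one per run) detected binding, and z-scores were calculated against random background probes after regression normalization of scanned fluorescence.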

[2] = test system: PPARg:RXRa IVT, anti-PPARg (NR concentration 270 nM, RXRa partner concentration 90 nM)
Procedure, shortened: as §1

[3] = test system: PPARg DBDmut:RXRa IVT, anti-PPARg (DBD mutation: PPARg1 K132A/R137A, NR concentration 270 nM, RXRa partner concentration 90 nM)
Procedure, shortened: as §1

[4] = test system: PPARg DBDmut IVT, anti-PPARg (DBD mutation: PPARg1 K132A/R137A, NR concentration 270 nM)
Procedure, shortened: as §1

[5] = test system: PPARg homodimer (NR concentration 180 nM)
Procedure, shortened: as §1

[6] = test system: PXR:RXRa (NR concentration 270 nM, RXRa partner concentration 90 nM)
Procedure, shortened: as §1

[7] = test system: PXR homodimer (NR concentration 270 nM)
Procedure, shortened: as §1

[8] = test system: RARa:RXR (NR concentration 270 nM, RXRa partner concentration 90 nM)
Procedure, shortened: as §1

[9] = test system: RARa homodimer (NR concentration 270 nM)
Procedure, shortened: as §1

[10] = test system: RARb:RXRa (NR concentration 270 nM, RXRa partner concentration 90 nM)
Procedure, shortened: as §1

Row | Sequence | PBM binding z-score [1] | PBM binding z-score [2] | PBM binding z-score [3] | PBM binding z-score [4] | PBM binding z-score [5] | PBM binding z-score [6] | PBM binding z-score [7] | PBM binding z-score [8] | PBM binding z-score [9] | PBM binding z-score [10]
1 | AGAACGAGGGCACGCGGAGTTGATAGCAGAGTAG | 4.28 | 4.01 | 0.563 | -0.521 | 0.0413 | 1.45 | -0.14 | 1.12 | -0.653 | 2.64
2 | TAGCCTGGGTCATTGGGCCAGTATAGTACGCATC | 1.27 | 3.57 | 0.337 | -0.475 | 0.764 | 1.44 | -1.02 | 2.07 | -0.67 | 3.34
3 | ACAGACAGGTGAGTGAAGGTAAATCAGCTGGACG | 0.437 | 0.547 | -0.117 | 0.0853 | 0.0194 | -0.359 | -0.168 | 0.0806 | -0.397 | 0.388
4 | GGAACAAGGGCATTCGAGTTGATAGCATGGCGAT | 2.21 | 1.65 | -0.248 | -0.286 | 0.614 | 3.18 | 0.975 | 0.884 | 0.198 | 2.02
5 | AATACAGGGTCACTAGGCCAGAGTAGGTACGAAT | 3.83 | 5.94 | 2.04 | 1.71 | 2.24 | 3.28 | 0.432 | 4.51 | 0.176 | 4.39
6 | CGTCCTAGGTCAGCAGGTCAGTGAAAGCGACGTG | 3.21 | 3.44 | -0.463 | -0.745 | 1.79 | 1.75 | -0.5 | 2.64 | -0.501 | 4.39
7 | CCTTACGGTTCACGAGGTTATAGCACGACGAGCG | 0.19 | 0.535 | 0.19 | 0.414 | 1.45 | 3.2 | 1.29 | 3.8 | 1.36 | 1.99
8 | ACAGACAGGTGAGTGAAGCTAACTCAGCTGGACG | 0.196 | 0.291 | -0.859 | -1.17 | -1.1 | -0.701 | -0.552 | -0.839 | -0.721 | 0.276
9 | AGATGTAGGTTATCGGGTCATTCAGTTTGCGCAT | 7.36 | 7.13 | 2.95 | 1.82 | 2.53 | 4.02 | 7.55 | 4.01 | 1.35 | 2.73
10 | GCAGACAGGTGAAACGCAGGTAAGTCAGGGTGGC | 0.702 | 0.327 | -0.327 | -0.89 | -0.504 | -0.471 | -0.705 | 0.101 | -0.533 | 0.61
11 | CGCGAAAGGTCGGTTGAGGTGAGTATACGGATAA | 0.0113 | 0.699 | 0.0036 | -0.174 | 0.986 | 3.35 | -0.075 | 3.62 | 0.138 | 3.08
12 | CGAACGAGGGAATGAGTTGATAGCAAATGCCGAT | -0.446 | -0.487 | -0.561 | 0.167 | -0.451 | -0.632 | -0.33 | -0.875 | -0.143 | -0.567
13 | ACTTACGGGTCAACGAGTTTATAGCACGCGTATA | 3.67 | 3.98 | 1.94 | 1.27 | 1.4 | 5.9 | 9.25 | 4.24 | 0.513 | 4.14
14 | CCTAGTTGGTCAGGAGCTCACACACCGGATATGA | 0.512 | 0.377 | 0.181 | -0.1 | 0.317 | -0.386 | -0.151 | -0.201 | 0.575 | 0.469
15 | CAAACTCGGTCAAAGGTCAAAGTCGAGCCAACCA | 5.71 | 7.61 | 1.95 | 3.41 | 6.43 | 6.69 | 2.5 | 8.37 | 3.33 | 5.43
16 | CCTCGGTGGACAGAAGGTCAGAGCTGTCCGCTTT | -0.193 | 0.138 | -2.04 | -1.69 | 1.8 | 1.32 | -0.447 | 1.66 | -0.0873 | 2.56
17 | TAGCCTAGGTCAGACCGGGCCAGTATACGCTATA | 0.42 | 1.13 | -0.551 | -1.06 | 0.235 | 0.913 | -0.412 | 1.14 | -1.16 | 3
18 | ATATGTAGGTTAGCTGGGGTCATACAGACTAGGC | 6.97 | 6.06 | 1.52 | 1.48 | 2.67 | 6.28 | 3.07 | 5.89 | 1.68 | 3.13
19 | ATCTCTAGGTAAGAGTTCAGTGAATCCCGAGGAT | 1.35 | 2.7 | 0.769 | 1.17 | 1.09 | 2.32 | 2.16 | 0.952 | 0.264 | 1.96
20 | ATATGTAGGTTAGCTGGGGTCATTCATACTAGGC | 6.88 | 6.57 | 2.9 | 2.72 | 3.41 | 6.71 | 4.4 | 6.18 | 2.13 | 3.28
21 | GCTAGGTGGTCAGTAAAAGGTCACACACCGGTCG | 0.659 | 2.52 | 0.634 | 0.226 | 4.93 | 5.02 | 1.22 | 5.97 | 2.31 | 4.34
22 | CCTACTGGGCCCTCAGGTCATTGATATCAACGTT | -0.0673 | 1.11 | -0.224 | -0.58 | 0.88 | 1.43 | 0.581 | 1.64 | 0.179 | 1.4
23 | AGAATGAGGTTAAGCTCAGGGAAACAGAATACAT | 3.66 | 2.98 | 0.873 | 0.751 | -0.0277 | 1.1 | 0.0253 | 2.17 | -0.438 | 2.06
24 | ACTAGCAGGCCAAGTTTGGGTCACCCAAACAAAG | 0.771 | 1.58 | -0.22 | -0.356 | 0.716 | 1.08 | -0.637 | 1.89 | -1.22 | 2.06
